# Measurements taken from PubChem BioAssay (Tox21).
# Records with an inconclusive call do not appear. Activity calls are given as the source filed them. Unless noted, calls follow the shape of the dose curve; as a rule, active = well fitted curve in the direction sought with a large enough effect in the repeat runs; inconclusive = weak or mixed curves; inactive = no such curve, though single readings can be large; an effect the other way counts as inactive or inconclusive.
# How the values were obtained:
# [1] = qHTS assay to identify small molecule agonists of the peroxisome proliferator-activated receptor delta (PPARd) signaling pathway - cell viability counter screen (AID 743211); also: potency is read from the fitted curve at half-maximal effect; nearly all actives have a fitted effect of over 55% in size
# In short: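 PPARd-bla HEK293H cells (3000/well) were pre-incubated 5 h at 37 C, then exposed to compound for 17 h at 37 C. After 2 h with LiveBLAzer substrate, CellTiter-Glo was added to the same wells; luminescence read after 30 min at room temperature.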
# [2] = target: Bile acid receptor (Homo sapiens) (UniProt Q96RI1); test: qHTS assay to identify small molecule antagonists of the farnesoid-X-receptor (FXR) signaling pathway (AID 743217; active = well fitted inhibition curve with a large enough effect in the signal ratio in the repeat runs, not every such curve was filed as active; the % refers to the signal ratio)
# Sequence of Bile acid receptor (Homo sapiens) (Q96RI1 whole entry, looked up): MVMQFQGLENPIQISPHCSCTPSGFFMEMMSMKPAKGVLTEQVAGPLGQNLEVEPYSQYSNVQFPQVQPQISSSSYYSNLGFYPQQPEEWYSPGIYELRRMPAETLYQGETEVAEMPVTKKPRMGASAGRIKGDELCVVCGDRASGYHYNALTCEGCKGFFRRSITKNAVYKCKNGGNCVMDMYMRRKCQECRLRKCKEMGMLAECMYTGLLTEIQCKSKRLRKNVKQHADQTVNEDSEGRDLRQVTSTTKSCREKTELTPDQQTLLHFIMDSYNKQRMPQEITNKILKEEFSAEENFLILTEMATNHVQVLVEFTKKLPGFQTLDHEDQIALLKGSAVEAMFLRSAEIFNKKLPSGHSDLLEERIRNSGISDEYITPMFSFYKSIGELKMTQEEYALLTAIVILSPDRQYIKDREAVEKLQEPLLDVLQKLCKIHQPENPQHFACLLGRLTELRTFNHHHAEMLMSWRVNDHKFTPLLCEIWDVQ
# In short: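 FRET fluorescence after 2 h room-temperature LiveBLAzer loading gives the readout. Prior step: FXR-bla HEK 293T cells, seeded and incubated 5 h, received test compounds plus 50 uM final CDCA for 16 h at 37 °C.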
# [3] = qHTS assay to identify small molecule agonists of the farnesoid-X-receptor (FXR) signaling pathway - cell viability counter screen (AID 743218); also: nearly all actives have a fitted effect of over 45% in size; also: potency is read from the fitted curve at half-maximal effect
# In short: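 Readout: CellTiter-Glo luminescence, 30 min RT, multiplexed after the FXR-bla FRET reading. HEK 293T FXR-UAS-bla cells received compound 5 h post-plating and were incubated 16 h at 37 C.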
# [4] = target: Bile acid receptor (Homo sapiens) (UniProt Q96RI1); test: qHTS assay to identify small molecule agonists of the farnesoid-X-receptor (FXR) signaling pathway (AID 743220; active = well fitted activation curve with a large enough effect in the signal ratio in the repeat runs, not every such curve was filed as active; the % refers to the signal ratio)
# In short: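 FXR-UAS-bla HEK 293T cells carrying a UAS-driven beta-lactamase reporter were plated for 5 h at 37C/5% CO2, then exposed to DMSO-dissolved Tox21 10K compounds for 16 h at 37C. A LiveBLAzer B/G FRET substrate was loaded for 2 h at room temperature before fluorescence reading.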
# [5] = target: Vitamin D3 receptor (Homo sapiens) (UniProt P11473); test: qHTS assay to identify small molecule agonists of the vitamin D receptor (VDR) signaling pathway (AID 743222; calls by dose curve)
# Sequence of Vitamin D3 receptor (Homo sapiens) (P11473 whole entry, looked up): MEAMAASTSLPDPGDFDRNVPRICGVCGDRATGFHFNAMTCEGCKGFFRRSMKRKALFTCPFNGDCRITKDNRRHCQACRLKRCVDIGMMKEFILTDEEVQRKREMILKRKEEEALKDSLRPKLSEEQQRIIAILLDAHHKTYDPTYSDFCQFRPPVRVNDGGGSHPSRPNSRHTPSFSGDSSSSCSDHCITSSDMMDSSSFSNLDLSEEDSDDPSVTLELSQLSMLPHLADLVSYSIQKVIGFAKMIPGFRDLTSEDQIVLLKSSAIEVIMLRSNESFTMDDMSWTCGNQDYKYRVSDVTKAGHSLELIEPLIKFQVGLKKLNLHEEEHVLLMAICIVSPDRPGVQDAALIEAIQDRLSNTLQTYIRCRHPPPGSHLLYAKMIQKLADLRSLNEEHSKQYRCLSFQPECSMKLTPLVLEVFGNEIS
# In short: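 Following 4 h attachment at 37C, VDR-bla cells (2,000 per well) received DMSO-dissolved compounds or controls. After 16 h incubation, LiveBLAzer B/G FRET substrate was added and fluorescence read 2 h later at room temperature.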
# [6] = target: Vitamin D3 receptor (Homo sapiens) (UniProt P11473); test: qHTS assay to identify small molecule antagonists of the vitamin D receptor (VDR) signaling pathway (AID 743223; active = well fitted inhibition curve with a large enough effect in the signal ratio in the repeat runs, not every such curve was filed as active; the % refers to the signal ratio)
# In short: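 VDR-bla cells were treated with compound plus 3 nM final 1alpha,25-dihydroxyvitamin D3 for 16 h at 37C. Beta-lactamase reporter read by B/G FRET substrate fluorescence after 2 h at room temperature. qHTS format.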
# [7] = qHTS assay to identify small molecule agonists of the vitamin D receptor (VDR) signaling pathway - cell viability counter screen (AID 743224); also: nearly all actives have a fitted effect of over 50% in size; also: potency is read from the fitted curve at half-maximal effect
# In short: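 In parallel with the bla FRET readout, cytotoxicity toward VDR-bla cells after 16 h compound exposure was assessed by CellTiter-Glo, with luminescence recorded after a 30 min room-temperature incubation.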
# [8] = qHTS assay to identify small molecule agonists of the NFkB signaling pathway - cell viability counter screen (AID 1159515; calls by dose curve; also: nearly all actives have a fitted effect of over 55% in size; also: potency is read from the fitted curve at half-maximal effect)
# In short: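 Plate 2,000 NFkB-bla ME-180 cells/well; incubate overnight. Add compounds, 5 hr at 37 C. Add FRET substrate, 1.5 hr RT. Add CellTiter-Glo, 30 min RT; read luminescence.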
# [9] = qHTS assay to identify small molecule agonists of the endoplasmic reticulum stress response signaling pathway - cell viability counter screen (AID 1159517; calls by dose curve; also: nearly all actives have a fitted effect of over 50% in size; also: potency is read from the fitted curve at half-maximal effect)
# In short: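 Cpd-treated ESRE-bla HeLa (5 hr, 37 C) → LiveBLAzer 2 hr RT → CellTiter-Glo 30 min RT → luminescence.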
# [10] = target: Nuclear receptor ROR-gamma (Homo sapiens) (UniProt P51449); test: qHTS assay to identify small molecule antagonists of the retinoid-related orphan receptor gamma (ROR-gamma) signaling pathway (AID 1159521; also: nearly all actives have a fitted effect of over 50% in size; also: potency is read from the fitted curve at half-maximal effect)
# In short: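 Tet-on ROR-gamma CHO cells with ROR response element-luciferase reporter; compounds added 2 hr before 1 uM doxycycline induction, then 16 hr at 37 C. Antagonism scored as decreased ONE-Glo luminescence.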
# [11] = qHTS assay to identify small molecule agonists of the AP-1 signaling pathway - cell viability counter screen (AID 1159525; calls by dose curve; also: nearly all actives have a fitted effect of over 55% in size; also: potency is read from the fitted curve at half-maximal effect)
# In short: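 Each titration point was normalised to DMSO and tetra n-octyl ammonium bromide controls. The read was Cell Titer Glo luminescence after 30 min at RT, following 5 h compound exposure of ME-180 AP-1-bla cells at 37 °C.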
# [12] = qHTS assay to identify small molecule antagonists of the peroxisome proliferator-activated receptor delta (PPARd) signaling pathway - cell viability counter screen (AID 743213); also: nearly all actives have a fitted effect of over 50% in size; also: potency is read from the fitted curve at half-maximal effect
# In short: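 PPARd-bla HEK293H cells (3000/well) got compound plus 300 nM L165041 agonist for 17 h at 37 C. Viability in the same wells came from CellTiter-Glo luminescence after 30 min at room temperature.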
# [13] = target: Peroxisome proliferator-activated receptor delta (Homo sapiens) (UniProt Q03181); test: qHTS assay to identify small molecule antagonists of the peroxisome proliferator-activated receptor delta (PPARd) signaling pathway (AID 743215; active = well fitted inhibition curve with a large enough effect in the signal ratio in the repeat runs, not every such curve was filed as active; the % refers to the signal ratio;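 also: cells stimulated with agonist L165041 at 300 nM final during compound exposure; potency is read from the fitted curve at half-maximal effect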)
# Sequence of Peroxisome proliferator-activated receptor delta (Homo sapiens) (Q03181 whole entry, looked up): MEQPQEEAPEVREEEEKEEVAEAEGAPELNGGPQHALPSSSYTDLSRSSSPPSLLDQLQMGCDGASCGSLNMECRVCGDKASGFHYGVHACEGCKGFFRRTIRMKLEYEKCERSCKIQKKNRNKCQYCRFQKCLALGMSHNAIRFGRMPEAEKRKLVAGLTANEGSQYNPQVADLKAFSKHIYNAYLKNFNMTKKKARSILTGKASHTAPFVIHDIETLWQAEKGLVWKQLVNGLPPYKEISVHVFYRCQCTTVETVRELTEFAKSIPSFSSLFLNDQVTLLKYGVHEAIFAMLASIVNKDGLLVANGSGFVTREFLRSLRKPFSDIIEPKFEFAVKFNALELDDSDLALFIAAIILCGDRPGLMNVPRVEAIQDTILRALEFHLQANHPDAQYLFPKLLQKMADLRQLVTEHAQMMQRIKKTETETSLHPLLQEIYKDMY
# In short: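 Fluorescence from cleaved LiveBLAzer B/G FRET substrate (2 h, room temperature) reports PPARd-driven beta-lactamase in HEK293H UAS-bla cells. Cells had been treated 17 h at 37 C with compound plus 300 nM final L165041.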
# [14] = qHTS assay to identify small molecule antagonists of the vitamin D receptor (VDR) signaling pathway - cell viability counter screen (AID 743225); also: nearly all actives have a fitted effect of over 50% in size; also: potency is read from the fitted curve at half-maximal effect
# In short: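 VDR-UAS-bla HEK 293T cells were plated and incubated 4 h at 37C, then dosed with compound plus 3 nM (final) 1-alpha,25-dihydroxyvitamin D3 for 16 h. After the 2 h beta-lactamase read, viability in the same wells was read as CellTiter-Glo luminescence after 30 min at room temperature.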
# [15] = qHTS assay to identify small molecule antagonists of the retinoid-related orphan receptor gamma (ROR-gamma) signaling pathway - cell viability counter screen (AID 1159520)
# In short: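 Tet-on ROR gamma CHO cells (1,000/well) were plated 4 hr, given compounds in DMSO for 2 hr at 37 C, then induced with 1 uM final doxycycline for 16 hr. Viability was read as ATP by CellTiter-Glo luminescence after 30 min.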
# [16] = qHTS assay to identify small molecule antagonists of the farnesoid-X-receptor (FXR) signaling pathway - cell viability counter screen (AID 743221; active = well fitted cell-killing curve with a large enough effect in the repeat runs, not every such curve was filed as active)
# In short: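 GeneBLAzer FXR-UAS-bla HEK 293T cells, compound plus chenodeoxycholic acid (50 uM final), 16 h at 37 C. CellTiter-Glo added to the same wells after the beta-lactamase read; luminescence read after 30 min at room temperature as viability.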
# [17] = qHTS assay to identify small molecule agonists of the AP-1 signaling pathway (AID 1159526; calls by dose curve)
SMILES,Potency [1],Potency [2],Potency [3],Potency [4],Potency [5],Potency [6],Potency [7],Potency [8],Potency [9],Potency [10],Potency [11],Potency [12],Potency [13],Potency [14],Potency [15],Potency [16],Potency [17]
CCCCCCCCOc1ccccc1C(=O)Nc1ccc(C(=O)OCC[N+](C)(CC)CC)cc1,26.6 µM (active),inactive,inactive,inactive,inactive,inactive,inactive,12 µM (active),inactive,inactive,26.8 µM (active),,,,,,
Cc1cc(CCN2CCN(c3nsc4ccccc34)CC2)cc2c1NC(=O)CC2(C)C,21.9 µM (active),,21.9 µM (active),,,,17.4 µM (active),54.9 µM (active),,9.69 µM (active),54.9 µM (active),19.5 µM (active),19.5 µM (active),19.5 µM (active),61.1 µM (active),,
O=c1c(-c2ccccc2)c1-c1ccccc1,,,9.44 µM (active),inactive,,,,inactive,inactive,18.8 µM (active),,,,,,13.3 µM (active),
CN(C/C=C/C#CC(C)(C)C)Cc1cccc2ccccc12,,,,inactive,inactive,inactive,,21.3 µM (active),inactive,inactive,inactive,inactive,,inactive,,,
NC(=O)N1C(=O)C(C(=O)c2cc(Cl)cs2)c2cc(F)c(Cl)cc21 (stereo not drawn),17.4 µM (active),,3.89 µM (active),,,,21.9 µM (active),inactive,inactive,19.3 µM (active),inactive,15.5 µM (active),13.8 µM (active),13.8 µM (active),,24.5 µM (active),
[Cl][Au]([Cl])[Cl],3.09 µM (active),,2.75 µM (active),,,,,inactive,inactive,5.45 µM (active),inactive,9.77 µM (active),,11 µM (active),,3.47 µM (active),
CCN(CC)CCNC(=O)c1c(C)[nH]c(/C=C2\C(=O)Nc3ccc(F)cc32)c1C,23.7 µM (active),,13.3 µM (active),,,,29.8 µM (active),inactive,7.56 µM (active),,inactive,4.73 µM (active),,,,,inactive
Nc1ccc(N)c2ccccc12,15.5 µM (active),,43.6 µM (active),,,,19.5 µM (active),11 µM (active),0.775 µM (active),,54.9 µM (active),,,43.6 µM (active),,,
CCCCCOc1ccccc1/C(=C\SC)n1ccnc1,,,,,,,inactive,inactive,inactive,13.3 µM (active),inactive,inactive,,inactive,,,
